# Whole data set: some 33,000 sequences, median “E-score (-0.5 to 0.5)” near -0.016, cut for the highest 2% near 0.31. For the sample, the highest values were picked, then their nearest neighbours and some sequences at random.
# Molecular target: Cst6 (UniProt P40535)
# Experiment: PBM E-score (8-mer binding enrichment) (E-score (-0.5 to 0.5)); higher = stronger / more preferred TF binding
# Details: protein concentration: 200 nM; construct: GST-DNA-binding domain
# Method in brief: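 Yeast transcription factors carrying a GST tag, as full-length proteins or DNA-binding domains, were produced by PURExpress in vitro transcription/translation. About 100-200 nM protein was applied to universal all-10-mer Agilent arrays, double-stranded by primer extension on fresh or once-stripped slides. Bound protein was detected with fluorescent anti-GST, and scans were normalised with masliner. The Universal PBM Analysis Suite gave each ungapped eight-base word, pooled with its reverse complement, an E-score, a modified Wilcoxon-Mann-Whitney statistic.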
# UniProt P40535, sequence (P40535 whole entry): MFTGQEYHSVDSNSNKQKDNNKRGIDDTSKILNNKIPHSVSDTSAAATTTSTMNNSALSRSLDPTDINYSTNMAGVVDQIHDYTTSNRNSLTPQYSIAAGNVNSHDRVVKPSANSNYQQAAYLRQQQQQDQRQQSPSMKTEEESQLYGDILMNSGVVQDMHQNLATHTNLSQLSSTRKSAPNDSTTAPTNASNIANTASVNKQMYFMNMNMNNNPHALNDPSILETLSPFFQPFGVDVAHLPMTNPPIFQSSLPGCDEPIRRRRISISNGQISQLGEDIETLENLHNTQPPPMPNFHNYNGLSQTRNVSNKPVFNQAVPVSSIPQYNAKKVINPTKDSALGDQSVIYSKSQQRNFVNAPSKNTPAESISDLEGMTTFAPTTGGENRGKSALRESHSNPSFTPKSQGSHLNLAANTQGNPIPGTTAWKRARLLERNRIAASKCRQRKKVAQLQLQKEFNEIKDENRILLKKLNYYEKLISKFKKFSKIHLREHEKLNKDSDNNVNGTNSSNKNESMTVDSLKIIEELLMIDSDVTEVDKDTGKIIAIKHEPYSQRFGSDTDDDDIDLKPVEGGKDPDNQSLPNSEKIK
row,Sequence,PBM E-score
1,AGAGGGTG,-0.204
2,ACCAACTC,-0.0108
3,CATGCGTA,0.15
4,TATGACCA,0.202
5,CGTGTGGA,-0.153
6,CCGTCATC,0.385
7,AGAGTCAT,-0.0245
8,ATTGAGCC,0.197
9,AAAGATAA,0.308
10,AAGCTTGA,-0.0535
11,GTCGCCCA,-0.192
12,CTAATCAA,0.205
13,CCTATGGC,-0.219
14,CGGACATA,0.0467
15,CCCCATTA,-0.257
16,CTTACGCC,0.193
17,AGCTACTC,-0.274
18,GGACCTAA,-0.105
19,CACCTCGG,0.02
20,CCGTATAC,-0.015
21,CAGTCATC,-0.0341
22,CCGTAATC,0.0889
23,AAAAAAAG,0.211
24,CATGACGA,0.438
25,AATAAGAG,0.055

row,Sequence,PBM E-score
1,GCCGTGAC,0.341
2,ATTCCAAA,0.118
3,ATACGGCA,0.394
4,TGATATCA,0.426
5,ACAAGATA,0.0758
6,AATACGCA,0.124
7,CCGGCGCG,-0.0219
8,CGTCACCC,0.466
9,ATGGGTCC,-0.242
10,ACGCTCAT,0.114
11,CTATGGCC,-0.271
12,AATTACCC,0.0706
13,ACGGTCAC,0.152
14,CTCTCGCC,-0.249
15,AGGTCACA,-0.0345
16,AAGCGATG,-0.134
17,ATATACAT,0.16
18,GCGCTGCA,-0.0118
19,ATGCGGCC,0.0608
20,CTGACGAA,0.29
21,ATACGGTG,0.104
22,AATGTCAC,0.308
23,GTCGTCAC,0.425
24,AACGTCCA,0.0436
25,ATCAAACA,0.107

row,Sequence,PBM E-score
1,GAAACGCA,0.172
2,GCGTGACA,0.255
3,GGCAGGCC,-0.332
4,CTTCCTGA,0.112
5,CGGACATC,-0.196
6,GACAGAAA,0.311
7,CTCATTTA,0.141
8,TTCACCAA,0.124
9,CACGTGAC,0.148
10,CAGATAAA,0.051
11,CCTCCCTC,-0.162
12,CTGTAATA,0.108
13,ATGTTCGA,0.0764
14,GCCGTGCA,0.279
15,AGTGTGCC,-0.088
16,GACACTAC,0.0584
17,AGGTCCAT,-0.0689
18,AACGCCGC,0.361
19,ATGACGAC,0.431
20,CTCATAGA,0.0631
21,CTGACGTC,0.482
22,GCGTAAGC,0.0902
23,CCACCGAC,-0.163
24,AAAGATAG,-0.026
25,AAGTGAGA,0.00703

row,Sequence,PBM E-score
1,CAAAAAAC,0.201
2,GTTGGGAA,-0.0904
3,TTAATAAA,0.307
4,CATGTCAG,0.144
5,ACGTATGG,0.158
6,TAGCCCGA,-0.177
7,GTTATAAA,0.269
8,GATAACCA,-0.0596
9,AACGTAGC,0.0195
10,AATGTAAC,0.0559
11,AAATGTCA,0.216
12,CCACCCGA,-0.0893
13,ACGACGCG,0.127
14,GGAAAAGA,0.0532
15,GGAGGCGA,-0.154
16,GTAATAAA,0.352
17,CGTGGTGC,-0.177
18,ATTGATTC,0.178
19,GTCATCCA,0.383
20,CGCTTGAC,-0.0844
21,CCCGCGGC,0.109
22,ATATGACA,0.304
23,CAGACCCC,-0.316
24,AGTCACCA,0.0433
25,GGCGTCCC,-0.225

row,Sequence,PBM E-score
1,AATTGCGC,0.309
2,ATCGACGA,0.00463
3,CCGGTGAA,0.0804
4,ATGATAAA,0.307
5,GGGCCGTA,0.116
6,CGCTGACG,0.384
7,CGGCGCGC,0.242
8,GCGTCACC,0.448
9,TCATTAAA,0.352
10,ATACGTCA,0.494
11,AACGTCCT,-0.0138
12,CGTCACTA,0.459
13,TAACAAAA,0.353
14,GATTGCGC,0.0307
15,CGGTGCAA,-0.202
16,AATGACGC,0.453
17,ACGATGAC,0.387
18,CCGGATCC,-0.199
19,AACGTCGT,0.0196
20,ATGACGGC,0.365
21,GCAACCCA,-0.0438
22,CAACGCCG,0.191
23,GCTGATAC,-0.0819
24,ACCATGAA,0.0849
25,ATCATTTC,0.246

row,Sequence,PBM E-score
1,GGGATGAC,0.221
2,TTAGGCAA,-0.00879
3,AGTCTAGA,-0.124
4,CTTTGGGC,-0.163
5,CAGGTGAC,0.258
6,GACTTAAC,-0.167
7,AGTCATAA,0.217
8,AGCAGTGG,-0.048
9,GACGTAAA,0.374
10,CGTAATTC,0.309
11,GCAGTTCA,0.0321
12,CGGATGTA,-0.0158
13,ATGACCTG,0.0198
14,CGAATGAA,0.0688
15,TAACCTAA,0.158
16,AAATTCGT,0.306
17,CAAGGCAG,-0.119
18,ATAACGAA,0.217
19,ACTACGTC,0.157
20,AAAAGGTA,-0.0898
21,GGCCCTCA,-0.266
22,CAATGACC,0.148
23,GAGTTTTA,0.122
24,AGACATGG,-0.0372
25,GGTCAACA,-0.0567

row,Sequence,PBM E-score
1,AATGACGT,0.495
2,AAGTAAAG,-0.172
3,GGCGATTA,0.188
4,ATCGCAGG,-0.199
5,ATAAGAAA,0.327
6,CACTGACA,0.08
7,TGACGGCA,0.371
8,ATCATGAG,0.146
9,ACATCGGC,-0.0191
10,CGTAATAA,0.325
11,CCTGACGC,-0.0402
12,GCGCGTAA,0.224
13,ACGTAAGA,0.448
14,CACCGCAG,-0.116
15,GGGACGCA,-0.173
16,TGCGCCAA,-0.0304
17,GCATAACA,0.124
18,AACTGCCG,0.114
19,GGGGTGAC,0.284
20,ACTCGTGC,-0.103
21,ATGAGCCG,0.0382
22,GACAGAAC,0.0521
23,GTCACCAC,0.373
24,TGCGTCCA,-0.0683
25,AAATAAAA,0.186

row,Sequence,PBM E-score
1,AGGACGCA,-0.209
2,AAAAAAAA,0.317
3,CCTTGGCA,-0.209
4,AGAAAAAT,0.17
5,ATACCATC,0.00666
6,CGTGCGGC,0.321
7,CTTTAGGA,-0.0677
8,ATTTCATG,0.00873
9,AGACCTAC,-0.227
10,GCACGTAC,-0.00487
11,CGACAGAG,-0.315
12,CAATTAGG,0.0223
13,CTCAGGCC,-0.258
14,ATAATTAC,0.349
15,TGACGCAA,0.489
16,AGTCATGC,-0.0259
17,AATGCCGG,-0.0561
18,TAAATTTA,0.237
19,ATTCTGGA,0.122
20,ATGACAAC,0.302
21,ACCGACGG,-0.0433
22,AAAATCTC,0.0464
23,ACCTAGTA,-0.284
24,GGTCGTCA,0.272
25,GATACGGA,0.111

row,Sequence,PBM E-score
1,GAGTATGA,0.169
2,CGTAAACA,0.262
3,CCATATAA,0.105
4,CTGGGACA,-0.219
5,CTGAGAGC,-0.0922
6,GTGACACA,0.322
7,ATACGTCC,0.061
8,AGCCACAG,-0.232
9,AAGTAATG,0.116
10,GTGTCACA,0.229
11,ATAGTGAC,0.392
12,ATTTCCAG,0.0306
13,CCTTGACC,-0.19
14,ACGTATGA,0.432
15,CTCATCGC,-0.0477
16,ACGTCACC,0.496
17,CATACGCC,0.156
18,GTCATCAC,0.409
19,ACAATTAT,0.289
20,ATCATGCA,0.109
21,CAGGCGTC,-0.00038
22,GTGCGGCA,0.311
23,ATATGATG,0.333
24,GAATATAA,0.111
25,AGCGCGGC,0.115

row,Sequence,PBM E-score
1,CGTCGCCA,-0.0999
2,CCAGTTCA,0.0369
3,AGTTGACA,0.191
4,AGTGACAA,0.169
5,AACGGCAA,0.251
6,ATACCCTG,-0.0744
7,ACGACGTC,0.218
8,CGAATTAG,0.0675
9,TTAATTAA,0.0995
10,CACGCATA,-0.215
11,TCGCGCCA,-0.0121
12,AATTGTTG,0.0795
13,AATCATGG,0.0769
14,CATCGTCA,0.372
15,CGGAGAGC,-0.0924
16,AAGGGAAT,0.112
17,CCGTGACA,0.15
18,GCCGCCGC,0.205
19,CGACGTCG,-0.0227
20,CCTCGTCC,-0.35
21,AGTGACAC,0.274
22,CCATTGCC,0.0353
23,GAGTTACC,-0.0903
24,ACTCCAGT,-0.162
25,AATATGTA,0.211

row,Sequence,PBM E-score
1,TCGCGACA,-0.202
2,GGTAATAC,0.111
3,ATAATATG,0.273
4,CAGTGACA,0.248
5,TGAGGTAA,0.414
6,CTATGTCC,-0.152
7,CACGTCTC,-0.097
8,ATGCCGAA,0.0887
9,ATCGCGTG,0.0786
10,CATGAAAG,0.082
11,CATATAAA,0.236
12,CGCATACC,0.117
13,TACGTCCA,0.0953
14,AGGGCGTG,-0.115
15,ATCATATA,0.299
16,GGACGAAA,0.0732
17,GGCAGGCA,-0.193
18,AACTGAGC,-0.152
19,ACGCGGCA,0.28
20,CAGATTGC,-0.0228
21,CGCCAGTA,-0.0657
22,CATGCGGA,-0.0527
23,ACGCAATA,0.349
24,AAGACGAG,-0.203
25,AATATATG,0.171

row,Sequence,PBM E-score
1,AAATTACG,0.336
2,GTTGGACA,-0.0168
3,GCGATTAC,0.184
4,AATACGAC,0.0982
5,CACGCCCA,-0.21
6,AGTCCTTA,-0.0772
7,AGGTTCCA,-0.124
8,GCGGCGCA,0.197
9,CTGCGTTA,-0.204
10,AGTCATTA,0.0194
11,GAGATGTA,0.0936
12,CCGCAGGA,-0.234
13,ACTGTCAT,0.0752
14,TAGCAGAA,0.107
15,ACGTAATA,0.482
16,ATAACGTA,0.398
17,AAATATGA,0.239
18,CGCCGCGC,0.357
19,TATATATA,0.315
20,AGCCTTAT,-0.0913
21,AATTATGA,0.359
22,GACCAAAC,0.0333
23,TTATCCAA,0.162
24,AATGATTC,0.225
25,GGAGGCCA,-0.314

row,Sequence,PBM E-score
1,GTGACGAA,0.454
2,TGACGCCA,0.466
3,AACGTTGC,-0.0467
4,CCTGACAC,0.029
5,CAAACGTC,0.137
6,CCGTAATA,0.176
7,CGAGCCTA,0.011
8,CGATGAAG,0.0389
9,CGTCATGA,0.461
10,ACGATGAA,0.154
11,TCGCGTAA,0.314
12,AATTGCGA,-0.111
13,AAGTCTTG,-0.0973
14,TACCTACA,0.0531
15,TATCATGA,0.186
16,GAGCCTCC,-0.278
17,AATCATCG,0.039
18,CGTCATTC,0.467
19,ACGTAAAT,0.385
20,ATTAAGCG,0.108
21,ATAATAAT,0.238
22,AAGCGTGA,0.141
23,CGCACGGA,0.154
24,AGTGAGAA,0.149
25,GTCACCGA,0.426

row,Sequence,PBM E-score
1,CCGCGTCG,0.0654
2,TATAATCA,0.308
3,CGTCACCA,0.484
4,CCCGTCAA,-0.228
5,GGGCGGGA,-0.0359
6,ACAACCAT,0.325
7,AATTATCC,0.188
8,AGTGGGTG,0.0423
9,TAACCAGA,-0.0457
10,TTATTAAA,0.264
11,GCGTCAGC,0.15
12,CTACGTCC,-0.0878
13,AACGGCGC,0.251
14,AGCCGCGC,0.18
15,AGCGCGTA,0.177
16,CAGCCCAC,-0.191
17,GGAGTTTA,0.00491
18,GAGGTGAC,0.407
19,ATTACGGC,0.266
